Records with an inconclusive call do not appear. The source made the active and inactive calls. Rule for the calls: active = hit-call score of the fitted dose curve at least 0.9, where 1 is the maximum; inconclusive = response in the unintended direction; inactive = score below 0.9.

In general, AC50 refers to the concentration giving half of the maximal activity seen.

This test in a line: ACEA_ER_AUC_viability: ACEA Biosciences xCELLigence Real-Time Cell Analysis on Estrogen Receptor Agonism for Viability (AID 2283782).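 Note: continuous compound exposure with impedance area under curve over 80 h; hit means loss of impedance signal meaning reduced cell growth or viability.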 The method, boiled down:
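T47D cells preconditioned in phenol red-free RPMI with charcoal-stripped FBS, then dosed with 8-point 1:4 series from 100 uM (up to 0.5% DMSO). Impedance monitored up to ~80 h; area-under-curve loss versus DMSO taken as viability.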
On to `CC(C)c1ccc(C(C)C)cc1`, for which the compound was called inactive. In the case of `CCCCCCCCCCCCCCCC(=O)O`, the AC50 is 84.3 µM (active). Turning to `CC(C)(C)C(=O)c1ccccc1`, the compound was called inactive. On the same count and under the same terms, as for `CC1=CCC2C(C1)C2(C)C` (centres undefined), the entry is “inactive”; as for `CO[Si](C)(OC)c1ccccc1`, “inactive”. With `Nc1cc(N)cc(C(=O)O)c1`, the outcome was inactive. In the case of `O=P(c1ccccc1)(c1ccccc1)c1ccccc1`, the compound was called inactive. Same read-out and setting: as for `OCC(CO)(CO)COCC(CO)(CO)CO`, the entry is “inactive”. On the same count and under the same terms, as for `CCCCCCCCC=O`, the entry is “inactive”.
